In PubChem BioAssay (Tox21):
Inconclusive results are not listed. Where a call stands in place of a potency, no number is given. Unmarked numbers belong to inactive results. Activity calls are given as the source filed them. The call rests on the fitted dose curve; in most records, active means well fitted cell-killing curve with a large enough effect in the repeat runs; inconclusive means weak or mixed curves, or effect the other way; inactive means no such curve, though single readings can be large or run the other way.
Potency means the concentration at half of the fitted maximal effect.

Assay: qHTS assay to identify small molecule agonists of the RXR signaling pathway - cell viability counter screen (AID 1159529); further: nearly all actives have a fitted effect of over 50% in size
Conditions: RXR-alpha-bla HEK293T viability, CellTiter-Glo, 16 h; series mostly up to 76.8 µM
Text: National Center for Advancing Translational Sciences [NCATS]
NIH Chemical Genomics Center [NCGC]
U.S. Environmental Protection Agency [EPA]
National Institutes of Environmental Health Sciences [NIEHS]
National Toxicology Program [NTP]
U.S. Food and Drug Administration [FDA]
The Retinoid X receptor (RXR), a nuclear hormone receptor expressed in liver, spleen, placenta, epidermis, central nervous system. These receptors are able to form homo and heterodimers with other nuclear receptors and due to this heterodimerizing ability, RXR functions as master regulators producing diverse physiological effects. Three subtypes of RXR exist; alpha, beta and gamma. Retinoid X receptor alpha (RXR-alpha) has potential roles in metabolic signaling pathways, skin alopecia, dermal cysts, cardiac development, insulin sensitization etc. Therefore screening environmental chemicals on RXR-alpha signaling can be used for the studies focused on such therapeutic applications. For quantification of RXR-alpha ligands signaling, GeneBLAzer RXR alpha-UAS-bla HEK 293T (Life Technologies, Carlsbad, CA) cells containing a beta-lactamase reporter-gene under control of Retinoid X receptor-alpha response element were used to screen Tox21 10K library. The cytotoxicity of the Tox21 compound library against the RXR-alpha HEK 293T cell line was tested in parallel by measuring cell viability using CellTiter-Glo assay (Promega Corporation, Madison, WI) in the same wells.
Tox21 Assay Protocol Summary:
RXR-alpha HEK 293T cells were dispensed at 2,000 cells/6 uL of assay medium containing 2% charcoal-stripped FBS using a Multidrop Combi (ThermoFisher Scientific, Waltham, MA) dispenser. The assay was performed in black wall/clear-bottom 1536-well plates (Greiner Bio-One North America Inc. Monroe, NC). Tetraoctyl ammonium bromide was used as a positive control in the cytotoxicity screen. After the assay plates were incubated at 37 C and 5% CO2 for 5 hr, 23 nL of compounds dissolved in DMSO, positive control or DMSO only were transferred to the assay plate by a Pintool station (Kalypsys, San Diego, CA). The assay plates were incubated at 37 C and 5% CO2 for 16 hr. One uL of LiveBLAzer B/G FRET substrate (Life Technologies) was added using a Flying Reagent Dispenser (FRD) (Aurora Discovery, San Diego, CA) and the plates were incubated at room temperature for 2 hr. Fluorescence intensity (405 nm excitation, 460/530 nm emission) was measured using an Envision plate reader (PerkinElmer, Shelton, CT). For cytotoxicity, 4 uL/well of CellTiter-Glo reagent was added into the assay plates using an FRD. After 30 min incubation at room temperature, the luminescence intensity was measured using a ViewLux plate reader (PerkinElmer).
O=C(O)CNCC(=O)O gave an activity change, negative = cytotoxicity of 3.65% [at 6.97 µM].
Compound Brc1c2ccccc2c(Br)c2ccccc12 has an activity change, negative = cytotoxicity of 0.822% [at 6.97 µM].
In the case of O=C(NCCO[N+](=O)[O-])c1cccnc1, the Potency is reported as “inactive”.
With CC(=O)NO the Potency was “inactive”.
In the case of CCOC(=O)Cc1cccc2ccccc12, the Potency is reported as “inactive”.
For CC(C)OC(=O)C(C)N(C(=O)c1ccccc1)c1ccc(F)c(Cl)c1 (stereo not given), the Potency was “inactive”.
In the case of CCCC(=O)Nc1ccc(O)c(C(C)=O)c1, the Potency is reported as “inactive”.
For O=C(O)c1ccccc1Cl, the Potency was “inactive”.
For CNCCCCOc1ccccc1Cc1ccccc1, the Potency was “inactive”.
For O=C(O)CC(=O)C(=O)O, the Potency was “inactive”.
With COS(=O)(=O)C(F)(F)F the Potency was “inactive”.
In the case of CCC(C)c1cc(C(C)(C)C)c(O)c(C(C)(C)C)c1 (stereo not given), the Potency is reported as “inactive”.
For CC(C)(C)Cl, the Potency was “inactive”.
In the case of CC(=O)OC[C@H]1O[C@@H](n2ncc(=O)[nH]c2=O)[C@H](OC(C)=O)[C@@H]1OC(C)=O, the Potency is reported as “inactive”.
With CCC(Cl)CCC(Cl)C(Cl)CC(Cl)C(Cl)C(Cl)CCl (stereo not given) the Potency was “inactive”.
In the case of CC(C)C[C@H]1C(=O)N2CCC[C@H]2[C@]2(O)O[C@](NC(=O)[C@@H]3C=C4c5cccc6[nH]c(Br)c(c56)C[C@H]4N(C)C3)(C(C)C)C(=O)N12, the Potency is reported as “inactive”.
In the case of C/C=C(/C(=C/C)c1ccc(OC(C)=O)cc1)c1ccc(OC(C)=O)cc1, the Potency is reported as “inactive”.
In the case of CCN(CC)CCNC(=O)c1cc(Br)c(N)cc1OC, the Potency is reported as “inactive”.
With COCCCN1CCC(NC(=O)c2cc(Cl)c(N)c3c2OCC3)CC1 the Potency was “inactive”.
Work on CN(C)c1ccc(/C=C/c2ccc([N+](=O)[O-])cc2)cc1 yielded an activity change, negative = cytotoxicity of -5.22% [at 6.97 µM].
For NC(N)=NCCC[C@H](N)C(=O)O, the activity change, negative = cytotoxicity was 6.89% [at 6.97 µM].
For COc1cc2nc(Cl)nc(N)c2cc1OC, the Potency was “inactive”.
In the case of c1ccc(CNCCNCc2ccccc2)cc1, the Potency is reported as “inactive”.
In the case of CCCCC, the Potency is reported as “inactive”.
For O=C(O)c1ccco1, the Potency was “inactive”.
For ClCCOCCOCCCl, the Potency was “inactive”.
For C[N+](C)(C)CCOC(=O)CCC(=O)OCC[N+](C)(C)C, the Potency was “inactive”.
In the case of O=C1CCC(=O)O1, the Potency is reported as “inactive”.
With CCC(C)(C)CC the Potency was “inactive”.
With C=C1C(=C/C=C2\CCC[C@]3(C)[C@@H]([C@H](C)/C=C/[C@@H](O)C4CC4)CC[C@@H]23)C[C@@H](O)C[C@@H]1O the Potency was 23.9 µM (active).
With CC(C)Cc1ccc(C(C)C(=O)OCc2ccccn2)cc1 (stereo not given) the Potency was “inactive”.
For Nc1cc(C(=O)O)c(O)c(S(=O)(=O)O)c1, the Potency was “inactive”.
In the case of CCCCO, the Potency is reported as “inactive”.
With CCOc1ccc(N=Nc2ccc(/C=C/c3ccc(N=Nc4ccc(OCC)cc4)cc3S(=O)(=O)O)c(S(=O)(=O)O)c2)cc1 the Potency was “inactive”.
With COc1cc2nc(N3CCN(C(=O)C4COc5ccccc5O4)CC3)nc(N)c2cc1OC (stereo not given) the Potency was “inactive”.
For COc1ccnc(CS(=O)c2nc3ccc(OC(F)F)cc3[nH]2)c1OC (stereo not given), the Potency was “inactive”.
With C=CC(=O)OCCOc1ccccc1 the Potency was “inactive”.
In the case of Brc1c2ccccc2cc2ccccc12, the Potency is reported as 35 µM (active).
For c1ccc(C(O[C@H]2CCCN(CCc3ccc4c(c3)OCO4)C2)c2ccccc2)cc1, the Potency was “inactive”.
In the case of NCc1ccccc1Sc1ccccc1CO, the Potency is reported as “inactive”.
